Read-out in experiment [1]: Vascular endothelial growth factor receptor 2 (Homo sapiens) (UniProt P35968)
Put plainly: BSK_4H_VEGFRII: BioMAP Diversity Plus: 4H Assay for Vascular endothelial growth factor receptor 2 (VEGFR2) Biomarker Activity (AID 2283031).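 As to AC50: cell-surface VEGFR2 protein level quantified by ELISA.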 As to conditions: primary human endothelial cells (HUVEC); actives raise or lower the signal. A digest of the protocol:
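ELISA read-out of VEGFRII in primary human umbilical vein endothelium, taken 24 h after chemical treatment. Responses are expressed relative to DMSO, with bidirectional fitting.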

Read-out in experiment [2]: Human Leukocyte Antigen - DR isotype (HLADR), HLA-DRA (gene 3122)
Put plainly: BSK_BE3C_HLADR: BioMAP Diversity Plus: BE3C Assay for Human Leukocyte Antigen - DR isotype (HLADR) Biomarker Activity (AID 2283032). As to conditions: primary human bronchial epithelial cells; actives raise or lower the signal. A digest of the protocol: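 Human primary bronchial epithelial cells in the BE3C system were exposed to chemicals for 24 h, after which HLA-DR levels were quantified by ELISA. Activity was fitted bidirectionally, gain or loss of signal, against DMSO as negative control and baseline.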

Read-out in experiment [3]: Vascular cell adhesion molecule 1 (VCAM1), VCAM1 (gene 7412)
Put plainly: BSK_4H_VCAM1: BioMAP Diversity Plus: 4H Assay for Vascular cell adhesion molecule 1 (VCAM1) Biomarker Activity (AID 2283033).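 As to Outcome: cell-surface VCAM-1 protein measured by ELISA.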 As to conditions: primary human endothelial cells (HUVEC); actives raise or lower the signal. In short, it runs like this: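 Primary human umbilical vein endothelial cells were exposed to chemicals for 24 h, after which VCAM-1 was quantified by ELISA. Responses were fitted bidirectionally against DMSO as negative control and activity baseline.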

Read-out in experiment [4]: Interferon-gamma inducible Protein 10 (IP10), CXCL10 (gene 3627)
Put plainly: BSK_BE3C_IP10: BioMAP Diversity Plus: BE3C Assay for Interferon-gamma inducible Protein 10 (IP10) Biomarker Activity (AID 2283034). As to conditions: primary human bronchial epithelial cells; actives raise or lower the signal. In short, it runs like this: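 Human primary bronchial epithelial cells were exposed to chemicals for 24 hours, after which IP-10 levels were measured by ELISA. Data were fitted bidirectionally against DMSO, which served as the negative control and activity baseline.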

Read-out in experiment [5]: Monokine induced gamma interferon (MIG), CXCL9 (gene 4283)
Put plainly: BSK_BE3C_MIG: BioMAP Diversity Plus: BE3C Assay for Monokine induced gamma interferon (MIG) Biomarker Activity (AID 2283035). As to conditions: primary human bronchial epithelial cells; actives raise or lower the signal. In short, it runs like this: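 Primary human bronchial epithelial cells treated for 24 h; MIG levels measured by ELISA, fitted bidirectionally versus DMSO. Parallel SRB total-protein staining assessed cytotoxicity.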

Read-out in experiment [6]: Transforming growth factor beta 1 (TGFb1), TGFB1 (gene 7040)
Put plainly: BSK_BE3C_TGFb1: BioMAP Diversity Plus: BE3C Assay for Transforming growth factor beta 1 (TGFb1) Biomarker Activity (AID 2283036). As to conditions: primary human bronchial epithelial cells; actives raise or lower the signal. In short, it runs like this:
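Human primary bronchial epithelial cells (BE3C system) were dosed with chemical and TGF-b1 levels measured by ELISA at 24 h. Activity was fitted bidirectionally relative to DMSO negative control as baseline.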

Read-out in experiment [7]: Plasminogen activator inhibitor-1 (PAI1), SERPINE1 (gene 5054)
Put plainly: BSK_BE3C_PAI1: BioMAP Diversity Plus: BE3C Assay for Plasminogen activator inhibitor-1 (PAI1) Biomarker Activity (AID 2283037). As to conditions: primary human bronchial epithelial cells; actives raise or lower the signal. A digest of the protocol:
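Human primary bronchial epithelial cells were exposed to chemical for 24 h, then PAI-1 was quantified by ELISA. Activity was fitted bidirectionally relative to the DMSO negative control baseline.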

Read-out in experiment [8]: urokinase plasminogen activator (uPA), PLAU (gene 5328)
Nature of the experiment: BSK_BE3C_uPA: BioMAP Diversity Plus: BE3C Assay for urokinase plasminogen activator (uPA) Biomarker Activity (AID 2283038).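 As to Outcome: uPA protein level quantified by ELISA in cell cultures; uPA read one day after compound addition.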 As to conditions: primary human bronchial epithelial cells; actives raise or lower the signal. A digest of the protocol:
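Bronchial epithelial cells (human, primary); chemical 24 h; uPA by ELISA; bidirectional fit vs DMSO. SRB (0.1%, after 10% TCA fixation, 560 nm) in parallel cultures for cytotoxicity.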

Read-out in experiment [9]: Urokinase-type plasminogen activator receptor (uPAR), PLAUR (gene 5329)
Put plainly: BSK_BE3C_uPAR: BioMAP Diversity Plus: BE3C Assay for Urokinase-type plasminogen activator receptor (uPAR) Biomarker Activity (AID 2283039).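 As to Outcome: cells exposed to compound for one day before measurement.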 As to conditions: primary human bronchial epithelial cells; actives raise or lower the signal. In short, it runs like this:
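Primary human bronchial epithelial cells were dosed with chemical and harvested 24 h later; uPAR was quantified by ELISA. Activity was fitted bidirectionally against DMSO as negative control and baseline.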

Read-out in experiment [10]: Interleukin-6 (IL6), IL6 (gene 3569)
Nature of the experiment: BSK_CASM3C_IL6: BioMAP Diversity Plus: CASM3C Assay for Interleukin-6 (IL6) Biomarker Activity for (AID 2283040). As to conditions: primary human coronary artery smooth muscle cells; actives raise or lower the signal.

Read-out in experiment [11]: Tissue plasminogen activator (tPA), PLAT (gene 5327)
Put plainly: BSK_BE3C_tPA: BioMAP Diversity Plus: BE3C Assay for Tissue plasminogen activator (tPA) Biomarker Activity (AID 2283041).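 As to Outcome: tPA level quantified by ELISA one day after compound addition.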 As to conditions: primary human bronchial epithelial cells; actives raise or lower the signal. In short, it runs like this:
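Human primary bronchial epithelial cells were dosed with chemical and tPA biomarker levels measured by ELISA 24 hours later. Activity was fitted bidirectionally against DMSO as negative control and baseline.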

Read-out in experiment [12]: Interleukin-8 (IL8), CXCL8 (gene 3576)
Nature of the experiment: BSK_CASM3C_IL8: BioMAP Diversity Plus: CASM3C Assay for Interleukin-8 (IL8) Biomarker Activity (AID 2283042).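 Also: IL-8 protein level quantified by ELISA.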 As to conditions: primary human coronary artery smooth muscle cells; actives raise or lower the signal.

Read-out in experiment [13]: Human Leukocyte Antigen - DR isotype (HLADR), HLA-DRA (gene 3122)
Put plainly: BSK_CASM3C_HLADR: BioMAP Diversity Plus: CASM3C Assay for Human Leukocyte Antigen - DR isotype (HLADR) Biomarker Activity (AID 2283043).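 Also: cell-surface HLA-DR protein level quantified by ELISA.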 As to conditions: primary human coronary artery smooth muscle cells; actives raise or lower the signal.

Read-out in experiment [14]: Macrophage colony-stimulating factor (MCSF), CSF1 (gene 1435)
Put plainly: BSK_CASM3C_MCSF: BioMAP Diversity Plus: CASM3C Assay for Macrophage colony-stimulating factor (MCSF) Biomarker Activity (AID 2283044).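 Also: M-CSF protein amount quantified by ELISA after 24 h exposure.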 As to conditions: primary human coronary artery smooth muscle cells; actives raise or lower the signal.

Read-out in experiment [15]: Monocyte Chemoattractant Protein-1 (MCP1), CCL2 (gene 6347)
Put plainly: BSK_CASM3C_MCP1: BioMAP Diversity Plus: CASM3C Assay for Monocyte Chemoattractant Protein-1 (MCP1) Biomarker Activity (AID 2283046).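 Also: MCP-1 level quantified by ELISA 24 h after dosing.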 As to conditions: primary human coronary artery smooth muscle cells; actives raise or lower the signal.

Experiment [16] is described as follows: BSK_CASM3C_Proliferation: Cell Proliferation Assessment in the BioMAP Diversity Plus: CASM3C Assay (AID 2283047).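 Also: sulforhodamine B total protein stain as relative cell number at 560 nm; sub-confluent cells exposed 48 h before staining; fitted both ways against DMSO so gain or loss of cell number.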 As to conditions: primary human coronary artery smooth muscle cells.
Read-out in experiment [17]: Monokine induced gamma interferon (MIG), CXCL9 (gene 4283)
Put plainly: BSK_CASM3C_MIG: BioMAP Diversity Plus: CASM3C Assay for Monokine induced gamma interferon (MIG) Biomarker Activity (AID 2283048). As to conditions: primary human coronary artery smooth muscle cells; actives raise or lower the signal.

Read-out in experiment [18]: serum amyloid A (SAA), SAA1 (gene 6288)
Put plainly: BSK_CASM3C_SAA: BioMAP Diversity Plus: CASM3C Assay for serum amyloid A (SAA) Biomarker Activity (AID 2283049).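 Also: SAA protein level quantified by ELISA.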 As to conditions: primary human coronary artery smooth muscle cells; actives raise or lower the signal.

Experiment [19] in a line: BSK_CASM3C_SRB: Viability Assessment in the BioMAP Diversity Plus: CASM3C Assay (AID 2283050).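 Also: total protein by SRB staining as cytotoxicity measure in parallel cultures.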 As to conditions: primary human coronary artery smooth muscle cells.
Read-out in experiment [20]: Low-density lipoprotein receptor (LDLR), LDLR (gene 3949)
Put plainly: BSK_CASM3C_LDLR: BioMAP Diversity Plus: CASM3C Assay for Low-density lipoprotein receptor (LDLR) Biomarker Activity (AID 2283045).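 Also: LDLR protein level on the cell surface quantified by ELISA.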 As to conditions: primary human coronary artery smooth muscle cells; actives raise or lower the signal.

Outcome and AC50 data for five compounds are collected here from PubChem BioAssay (EPA / NIEHS).

Active and inactive are the calls of the source. The calls were made as follows: active = hit-call score of the fitted dose curve at least 0.9, where 1 is the maximum; inactive = score below 0.9.

One may read the AC50 as the midpoint of the concentration-response curve, whichever way the signal moves.

In the case of `Oc1ccc(C(c2ccc(O)cc2)(C(F)(F)F)C(F)(F)F)cc1`, the outcome in [1], in experiment [10], in experiment [12], in experiment [13], in [14] and in experiment [15] was inactive. In addition, in [17], the outcome was inactive. Further, the AC50 is 20.1 µM (active) in experiment [2]; 29.3 µM (active) in [3]; 24.1 µM (active) in [4]; 37.3 µM (active) in experiment [5]; 28.5 µM (active) in [6]; 21.4 µM (active) in experiment [7]. Besides, the AC50 in experiment [8] is 38.2 µM (active); in experiment [9], 38.1 µM (active); in experiment [11], 21.8 µM (active); in experiment [16], 20 µM (active); in experiment [18], 37.6 µM (active); in experiment [19] it was 27.9 µM (active).

In the case of `c1ccc(-c2ccccc2)cc1`, the outcome in experiment [2], in experiment [3], in [4], in [5], in [6] and in experiment [7] was inactive. Further, the result in experiment [8], in experiment [9], in [10], in [11], in experiment [12] and in experiment [13] was inactive. Also, the outcome in [14], in [20], in experiment [15], in [16], in experiment [17] and in experiment [18] was inactive. For the same compound, the outcome in [19] was inactive.

In the case of `ClC1=C(Cl)[C@]2(Cl)[C@@H]3[C@@H]4C[C@@H]([C@H]5O[C@@H]45)[C@@H]3[C@@]1(Cl)C2(Cl)Cl`, the result in [1], in experiment [2], in experiment [3], in experiment [4], in experiment [5] and in experiment [6] was inactive. Moreover, the outcome in [7], in [8], in [9], in [10], in [11] and in experiment [12] was inactive. The outcome in [13], in experiment [14], in experiment [20], in experiment [15], in experiment [17] and in experiment [19] was inactive. Further, in experiment [18], the AC50 was 0.468 µM (active).

In the case of `CCOC(=O)C(O)(c1ccc(Cl)cc1)c1ccc(Cl)cc1`, the AC50 in experiment [1] was 27.9 µM (active); in [3], 30.7 µM (active); in experiment [4], 31.1 µM (active); in experiment [7], 14.7 µM (active); in experiment [16], 30 µM (active); in experiment [19], 29.5 µM (active). For the same compound, the outcome in [2], in experiment [5], in [6], in [8], in experiment [9] and in experiment [10] was inactive. For the same compound, the outcome in experiment [11], in experiment [12], in experiment [13], in experiment [14], in experiment [20] and in experiment [15] was inactive. In addition, the outcome in experiment [17] and in experiment [18] was inactive.

Take `CCCCCCCCCc1ccc(O)cc1`: the AC50 in [2] is 13.6 µM (active); in experiment [3], 15.8 µM (active); in experiment [4], 13.1 µM (active); in experiment [5], 18.5 µM (active); in [6], 16.4 µM (active); in experiment [7], 15.7 µM (active). Further, the AC50 was 15.1 µM (active) in experiment [8]; 15.7 µM (active) in experiment [9]; 27.8 µM (active) in [10]; 7.58 µM (active) in experiment [11]; 33 µM (active) in experiment [12]; 31.4 µM (active) in experiment [13]. For the same compound, the concentration at half-maximal activity (AC50) in [14] was 34.6 µM (active); in experiment [20], 29.3 µM (active); in [15] it was 31.8 µM (active); in [16], 16 µM (active); in experiment [17], 36.1 µM (active); in [18], 29.8 µM (active). Moreover, in experiment [19], the AC50 is 34.1 µM (active).
